Shown are actives, neighbours in structure and some others; about 1.2% of the full set was active somewhere.
gsp agonist = qHTS for Agonist of gsp, the Etiologic Mutation Responsible for Fibrous Dysplasia/McCune-Albright Syndrome: qHTS | gsp mutant cells, cAMP HTRF, 30 min | Potency, µM (series often up to 76.9 µM), actives largely listed as activators | actives 0.13% (n = 340,000); active = well fitted activation curve with a large enough effect; inconclusive = small, poorly fitted or top-dose-only effect, or another doubt; inactive = no such curve, though single readings can be large or run the other way; cell line not stated here;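 note: phosphodiesterase inhibitor Ro 20-1724 added with compounds to block cAMP breakdown; nearly all actives have a fitted effect of over 60% in size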
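Cells in DMEM/10% FBS with G418 were pretreated with compounds in DMSO plus […] (300 uM stock) for 30 min at 37C. cAMP was measured by HTRF (cAMP-d2 plus anti-cAMP antibody-K) after 30 min at room temperature.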
gsp antag = qHTS for Antagonists of gsp, the Etiologic Mutation Responsible for Fibrous Dysplasia/McCune-Albright Syndrome: qHTS; actives 0.4% (n = 340,000); Potency, µM (top dose mostly 76.9 µM), hits mostly inhibitors; gsp-mutant cells, cAMP HTRF, 30 min; AID 624288, 2012; calls by dose curve; cell line not stated here;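 note: intracellular cAMP measured with PDE inhibitor Ro 20-1724 present during compound exposure; nearly all actives have a fitted effect of over 65% in size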
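Measurement of cellular cAMP by homogeneous time-resolved fluorescence following a 30 min compound exposure at 37C. The PDE inhibitor […] was present throughout; the assay buffer was DPBS with 0.05% BSA and 0.005% Tween 20.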
Mm-Cpn inhibitor = Inhibitors of TCP-1 ring complex (TRiC) of Methanococcus maripaludis (MmCpn): qHTS | Chaperonin Mm-Cpn (Methanococcus maripaludis) | actives 0.031% (n = 330,000) | Potency, µM (series often up to 76.9 µM), usual class: inhibitors | purified Mm-Cpn ATPase, ADP Transcreener TR-FRET; active = well fitted inhibition curve with a large enough effect; inconclusive = small, poorly fitted or top-dose-only effect; note: nearly all actives have a fitted effect of over 80% in size
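Eu-cryptate anti-ADP/ADP-d2 competition gives a ratio inversely related to ADP. Enzyme at 25 nM was pre-exposed to compound for 10 min, then given 10 uM ATP for 30 min, 37°C throughout.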
uPA generation = qHTS for Inhibitors of Cell Surface uPA Generation | cell surface uPA generation assay, qHTS | Potency, µM (top dose mostly 38.3 µM), actives largely listed as inhibitors | actives 0.31% (n = 330,000); active = well fitted inhibition curve with a large enough effect; inconclusive = small, poorly fitted or top-dose-only effect; inactive = no such curve, though single readings can be large or run the other way; tested in mouse RAW 264.7 cells; note: nearly all actives have a fitted effect of over 55% in size
CCT modulator = High-Throughput Screening for Modulators of Cytosolic Chaperonin Activity | purified chaperonin ATPase assay, HTRF ADP detection, 30 min | activity change, % (concentration not given with the values), hits read low | actives 0.3% (n = 360,000); in the data active = activity change below about -30%
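First, chaperonin was dispensed at 40 nM or 20 nM final depending on batch activity. Next, compounds were pinned at 76 uM and ATP added at 10 uM. After 30 min at 37 °C, ADP detection reagents ran 30 min at ambient temperature.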
TSHR antagonist = Antagonists of the Thyroid Stimulating Hormone Receptor: HTS campaign; TSHR-expressing cells, TSH-stimulated cAMP HTRF, 2 h; hits give low values; Thyrotropin receptor (Homo sapiens), P16473; activity change, negative = inhibition, % at 11.5 µM; AID 504810, 2011; actives 0.2% (n = 330,000);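 active = activity change below a set negative limit, meaning inhibition stronger than a set level, cut at about -70% in these data; inconclusive = activity change between two set negative limits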
Target sequence (P16473 whole entry, looked up): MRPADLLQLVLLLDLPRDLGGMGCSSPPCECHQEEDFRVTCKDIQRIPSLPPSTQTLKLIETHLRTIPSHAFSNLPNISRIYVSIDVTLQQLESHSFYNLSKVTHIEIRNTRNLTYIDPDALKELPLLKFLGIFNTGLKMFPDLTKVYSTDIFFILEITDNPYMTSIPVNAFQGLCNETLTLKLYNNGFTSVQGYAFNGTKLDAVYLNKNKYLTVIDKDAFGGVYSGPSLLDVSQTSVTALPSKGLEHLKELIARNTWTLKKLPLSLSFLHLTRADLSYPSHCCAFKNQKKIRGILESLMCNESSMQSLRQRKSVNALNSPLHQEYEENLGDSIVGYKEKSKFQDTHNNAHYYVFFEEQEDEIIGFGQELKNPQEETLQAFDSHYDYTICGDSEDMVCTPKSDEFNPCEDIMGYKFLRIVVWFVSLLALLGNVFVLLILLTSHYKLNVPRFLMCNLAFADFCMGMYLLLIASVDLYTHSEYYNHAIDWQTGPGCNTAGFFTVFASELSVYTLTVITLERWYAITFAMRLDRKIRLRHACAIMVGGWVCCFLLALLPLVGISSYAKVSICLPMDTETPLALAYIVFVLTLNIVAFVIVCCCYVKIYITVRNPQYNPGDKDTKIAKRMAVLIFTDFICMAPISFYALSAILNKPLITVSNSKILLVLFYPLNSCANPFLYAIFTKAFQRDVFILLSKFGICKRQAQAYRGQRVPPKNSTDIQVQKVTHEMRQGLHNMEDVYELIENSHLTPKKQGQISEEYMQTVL
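Read-out is FRET at 665 nm (cryptate excitation 337 nm) from a cryptate-tagged anti-cAMP antibody, competed by cell cAMP against cAMP-d2. Compounds are tested on freshly harvested TSHR cells challenged with 4nM TSH (EC80) for 2 hours at 37 deg C.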
Each line names hits and unclear results; the compound was inactive in the other large screens.

CCOC(=O)c1sc(NC(=O)CC(C)c2ccccc2)nc1C (centres undefined)	none
CN(C)CCCCOc1ccc(Br)cc1Cl	CCT modulator -59
CCOc1cc(NC(=S)Nc2cccc(OC)c2)c(OCC)cc1NC(=O)C1CC1	gsp antag inconclusive
O=C(NCCNC(=O)c1ccccn1)c1ccc(Cl)cc1	none
CCOC(=O)N1CCN(C(=O)CSc2ccc3nnc(CCNC(=O)c4ccccc4)n3n2)CC1	gsp agonist 13µM
N#C/C(=C(/O)c1ccco1)c1nc2ccccc2[nH]1	none
CCCCC(=O)Nc1ncc(S(=O)(=O)c2ccc([N+](=O)[O-])cc2)s1	none
COc1ccc(N2CCN(C(=O)c3ccc(C)c(NC(=O)C4=C(C)OCCS4)c3)CC2)cc1	none
Cc1cccc(N2CCN(C(=O)C3CCN(c4nnc(-n5cccc5)s4)CC3)CC2C)c1 (centres undefined)	gsp antag 28.2µM
C=CCn1c(CC#N)nnc1N1CCOCC1	none
COc1cccc(CNC(=O)CN2C(=O)CSc3ccc(S(=O)(=O)N4CCOCC4)cc32)c1	gsp agonist inconclusive, TSHR antagonist -140
COCCCNC(=O)c1cccc(S(=O)(=O)N2CC3(C)CC2CC(C)(C)C3)c1 (centres undefined)	uPA generation 6.31µM
Oc1ccccc1C1=NOC(O)(C(F)F)C1 (centres undefined)	none
CCn1nnnc1SCC(=O)NCc1cccs1	none
Cc1ccc(SCc2c(C(=O)N/N=C/c3ccccc3)nnn2-c2nonc2N)cc1	none
CSc1ccc(S(=O)(=O)Nc2ccc3c4c(cccc24)CC3)cc1	gsp antag 28µM (no result: uPA generation)
Cc1ccc(-n2nc3c(=O)n(CC(=O)NCCc4ccc(Cl)cc4)nc(C)c3c2C)cc1	none
CCN(CC)S(=O)(=O)c1cc(NC(=O)COC(=O)c2c(C)noc2C)ccc1C	uPA generation inconclusive
CC(C)c1ccc(/C=C2\C(=N)N3N=C(CC(=O)N4CCCCC4)SC3=NC2=O)cc1	none
CN(C)CCCN(Cc1ccccc1)C(=S)Nc1ccc(OC(F)F)cc1	CCT modulator -53.9
Cc1ccc(-c2nc3ncccc3o2)cc1NC(=O)C(C)(C)C	none
O=C(NCCN1C(=O)S/C(=C\c2ccc(OC(F)F)cc2)C1=O)C1=COCCO1	none
Brc1ccc2c(c1)OCCOCCOc1cc(Br)ccc1OCCOCCOCCO2	gsp antag 50.1µM
CCC(=O)N1CCn2c1nc1ccccc12	none (no result: uPA generation)
Cn1nnnc1Sc1ncnc2scc(Br)c12	uPA generation 2.8µM (no result: gsp agonist, gsp antag, CCT modulator)
COc1ccc(C(=O)N2CCN(C(=O)C3CCCO3)CC2)cc1[N+](=O)[O-] (centres undefined)	none
CC1(C)C2CCC1(CS(=O)(=O)N1CCN(c3ccccc3F)CC1)C(=O)C2 (centres undefined)	gsp agonist inconclusive
Cc1ccc(C(=O)O)cc1NC(=O)C1=CSCCO1	CCT modulator -63
CCOC(=O)C1(CCOc2ccccc2)CCN(Cc2cccc(OC)c2O)CC1	TSHR antagonist -113.3
C=CCOc1ccc(C2C(C(=O)c3cccs3)=C(O)C(=O)N2c2nnc(C)s2)cc1 (centres undefined)	gsp agonist 32µM (no result: Mm-Cpn inhibitor, TSHR antagonist)
COc1ccc(-n2c3c(cc(C(=O)Nc4ccc(C)cc4)c2=O)C(=O)CCC3)cc1	gsp agonist inconclusive (no result: Mm-Cpn inhibitor, TSHR antagonist)
CCn1c(Cl)c(C=O)s/c1=N\S(=O)(=O)c1ccccc1	gsp agonist inconclusive, TSHR antagonist -98
Cc1ccc(Cn2cc(CN3CC(N4CCCCC4)CS3(=O)=O)nn2)cc1 (centres undefined)	none (no result: gsp agonist, gsp antag, Mm-Cpn inhibitor, uPA generation, TSHR antagonist)
COc1ccc(-n2c3c(cc(C#N)c2=O)C(=O)CCC3)cc1	CCT modulator -34
CC(C)C[C@H](NC(=O)c1nc[nH]c1C(=O)NCc1ccccc1)C(=O)OCc1ccccc1	none (no result: gsp agonist, Mm-Cpn inhibitor)
Cn1ccnc1C(=O)c1ccc(N)cc1	none
CCOC(=O)Cn1c(=NC(=O)c2nc3ccccc3s2)sc2cc(S(N)(=O)=O)ccc21	gsp antag 10µM
C=CC(C)(C)c1c2occc2c(O)c2ccc(=O)oc12	TSHR antagonist inconclusive (no result: gsp agonist)
O=C(NCCN1C(=O)S/C(=C\c2ccccc2Cl)C1=O)C1=COCCO1	uPA generation 7.94µM
COc1cc(O)c(C(CCN2CCOCC2)c2ccc3c(c2)OCO3)c(OC)c1 (centres undefined)	Mm-Cpn inhibitor inconclusive (no result: gsp agonist)
CCN(CC(=O)NCc1cccs1)c1ccc(S(=O)(=O)N2CCCC2)cn1	none
Cc1ccccc1NC(=O)c1c(C)nn(-c2ccccc2)c1Cl	CCT modulator -40
CCN(CC)c1nc(-c2nn[nH]n2)nc(N(CC)CC)n1	gsp agonist inconclusive, gsp antag 40µM
CC(C)(C)c1ccc(Oc2ccc(NC(=O)c3ccco3)cn2)cc1	uPA generation 1.3µM
CN(CC(=O)Nc1ccccc1Cl)C(=O)c1cc(C2CC2)nn1-c1ccccc1	CCT modulator -31
Cc1nc(-c2cccc(NC(=O)c3ccc(-n4nccc4C)cc3)c2)cs1	gsp antag inconclusive, TSHR antagonist -72
Cc1nc2c(C(=O)NCc3ccc4c(c3)OCO4)c[nH]n2c(=O)c1Cl	none
O=c1oc2ccc(C#CC3(O)CCCCC3)cc2cc1-n1cc(-c2ccccn2)nn1	none
COc1ccc(-n2c(C)cc(C(=O)CN3C(=O)NC4(CCCc5sccc54)C3=O)c2C)cc1 (centres undefined)	uPA generation 11.2µM
O=C1CC(NCc2ccc3c(c2)OCO3)C(=O)N1Cc1ccc2c(c1)OCO2 (centres undefined)	gsp antag 28µM
COc1ccc(-c2c(-c3ccccc3OC)oc3ccccc23)cc1F	none
Cc1ccc(-c2nnc(SCC(=O)NC3CCCC3)n2C)cc1	TSHR antagonist -94
Cc1ccc2nc(Cl)c(/C=N/Nc3ccc(C(=O)O)cc3)cc2c1	uPA generation 3.98µM
COc1ccc(C(=O)OCC(=O)N2C(C)CCCC2C)cc1[N+](=O)[O-] (centres undefined)	none
COc1ccc([C@H]2CC(=O)C=C(c3cc(Br)ccc3OC)C2)cc1	uPA generation inconclusive

Assay outcomes (PubChem)
